Rab9 promoter act: qHTS Assay for Rab9 Promoter Activators; Potency, µM (series often up to 9.22 µM), for the others: at the top dose activation, negative = inhibition, most hits filed as activators; AID 485297, 2010; Huh7 Rab9 promoter-luciferase reporter, luminescence, 24 h; 320,000 compounds, 2.8% hits; note: % of control where 0% means no effect; nearly all actives have a fitted effect of over 60% in size
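Luminescence from Amplite-detected luciferase (10 minutes, ambient) reports Rab9 promoter activation. Before that, stable Rab9-luciferase Huh7 cells (1500/well, reduced-serum OP-MEM I plus 10% FBS) were exposed to compound for 24 hours at 37C.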
uPA surface inh: qHTS for Inhibitors of Cell Surface uPA Generation | cell surface uPA generation assay, qHTS | 330,000 compounds, 0.31% hits | Potency, µM (series often up to 38.3 µM), inactives show at the highest dose activity change, negative = inhibition, usual class: inhibitors; active = well fitted inhibition curve with a large enough effect; inconclusive = small, poorly fitted or top-dose-only effect; inactive = no such curve, though single readings can be large or run the other way; tested in mouse RAW 264.7 cells; note: % is set by controls: 0 for no effect and ±100 for the full control effect; nearly all actives have a fitted effect of over 55% in size
FLuc modulator: qHTS profiling assay for firefly luciferase inhibitor/activator using purifed enzyme and Km concentrations of substrates (counterscreen for miR-21 project); Luciferin 4-monooxygenase (Photinus pyralis), P08659; purified FLuc, Km substrates, luminescence inhibition; Potency, µM (doses to about 57.5 µM), without a hit: at the highest dose activity change, negative = inhibition, most hits filed as inhibitors; 360,000 compounds, 6.9% hits; AID 588342, 2011;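 note: plate controls were vehicle for no effect and reference inhibitor for full effect; nearly all actives have a fitted effect of over 55% in size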
Target sequence (P08659 whole entry, looked up): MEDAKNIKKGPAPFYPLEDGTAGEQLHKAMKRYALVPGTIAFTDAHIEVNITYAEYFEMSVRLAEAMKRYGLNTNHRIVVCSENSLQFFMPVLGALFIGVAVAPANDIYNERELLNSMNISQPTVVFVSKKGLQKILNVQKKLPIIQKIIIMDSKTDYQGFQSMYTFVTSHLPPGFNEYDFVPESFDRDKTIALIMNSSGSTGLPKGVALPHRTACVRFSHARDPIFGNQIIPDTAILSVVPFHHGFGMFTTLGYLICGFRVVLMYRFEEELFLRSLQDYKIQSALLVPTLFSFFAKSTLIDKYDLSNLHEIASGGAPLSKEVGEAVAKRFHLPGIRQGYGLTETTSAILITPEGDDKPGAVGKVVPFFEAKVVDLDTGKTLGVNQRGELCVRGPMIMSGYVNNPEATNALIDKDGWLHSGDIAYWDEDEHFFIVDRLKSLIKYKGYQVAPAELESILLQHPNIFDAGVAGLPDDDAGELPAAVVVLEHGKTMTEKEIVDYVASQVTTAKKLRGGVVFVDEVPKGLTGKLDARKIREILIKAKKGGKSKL
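Biochemical qHTS of compounds, final roughly 60 µM downward over six points, against 10 nM purified firefly luciferase using Km concentrations of substrates (10 uM D-luciferin, 10 uM ATP) in Tris acetate pH 7.5 buffer; luminescence output.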
ELG1 genotox: qHTS screen for small molecules that induce genotoxicity in human embryonic kidney (HEK293T) cells expressing luciferase-tagged ELG1 | AID 504466, 2011 | HEK293T ELG1-luciferase reporter, luminescence, 16 h | 330,000 compounds, 1.3% hits | Potency, µM (series often up to 46 µM), inactives show top-dose activity change, positive = activation, most hits filed as activators; note: % of control where 0% means no effect; nearly all actives have a fitted effect of over 60% in size
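Genotoxicity was scored as increased ELG1-luciferase reporter signal, measured by ONE-Glo luminescence (30 min, room temperature). Compound or vehicle exposure of the HEK293T reporter cells lasted 16 hr at 37°C.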
NPC1 prom act: qHTS Assay for NPC1 Promoter Activators; Huh7 NPC1 promoter luciferase reporter, 24 h; Potency, µM (doses to about 9.22 µM), for inactives: top-dose activation, actives largely listed as activators; 320,000 compounds, 2.4% hits; AID 485313, 2010; note: % of control where 0% means no effect; nearly all actives have a fitted effect of over 60% in size
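Stable NPC1-promoter luciferase Huh7 line; cpd (DMSO) 24 h, 37 °C, 5% CO2; Amplite luciferase reagent 10 min RT; luminescence readout. qHTS format.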
* marks the source's active call; other numbers are inactive results. Compounds with a hit are over-represented: about 7.3% of the library has one in this group of screens. Unless noted, calls come from the whole dose curve; as a rule, active = well fitted curve in the direction sought with a large enough effect; inconclusive = small, poorly fitted or top-dose-only effect, or another doubt; inactive = no such curve, though single readings can be large; an effect the other way counts as inactive or inconclusive. Potency is the fitted concentration of half-maximal effect.

Results for COc1ccc(OCc2cc(C(=O)N3CCN(CC(=O)N(C)C)CC3)no2)c(Cl)c1 ?
Rab9 promoter act: 8.2%; uPA surface inh: -8.5%; FLuc modulator: -18.9%; ELG1 genotox: 6.0%; NPC1 prom act: -1.4%

What do the screens show for `COc1ccc(OCc2cc(C(=O)N(C)CCC3CCOCC3)no2)c(Cl)c1`?
Rab9 promoter act: inconclusive; uPA surface inh: -27.9%; FLuc modulator: 16.9µM*; ELG1 genotox: inconclusive; NPC1 prom act: inconclusive

What do the screens show for `COc1cccc(OCc2cc(C(=O)N3CCN(C)C(c4ccccc4)C3)no2)c1` (stereo not given)?
Rab9 promoter act: inconclusive; uPA surface inh: 10.4%; FLuc modulator: 26.9µM*; ELG1 genotox: 6.9%; NPC1 prom act: 26.3%

What do the screens show for `O=C(c1cc(COc2ccc(F)cc2Cl)on1)N1CCSCC1`?
Rab9 promoter act: 3.98µM*; uPA surface inh: -3.0%; FLuc modulator: 10.7µM*; ELG1 genotox: inconclusive; NPC1 prom act: 2.82µM*

Results for COc1ccc(OCc2cc(C(=O)N3CCCCCC3)no2)c(Cl)c1 ?
Rab9 promoter act: inconclusive; uPA surface inh: -1.4%; FLuc modulator: 19µM*; ELG1 genotox: inconclusive; NPC1 prom act: inconclusive

How did COc1ccc(NC(=O)Cn2cnc3sc(C)c(S(=O)(=O)N4CCOCC4)c3c2=O)cc1Cl do in these assays?
Rab9 promoter act: -2.0%; uPA surface inh: 0.0%; FLuc modulator: -16.9%; ELG1 genotox: -20.8%; NPC1 prom act: -2.9%

How did COc1ccc(OCc2cc(C(=O)N3CCC(c4ccccc4)CC3)no2)c(Cl)c1 do in these assays?
Rab9 promoter act: 2.82µM*; uPA surface inh: -2.4%; FLuc modulator: 23.9µM*; ELG1 genotox: 16.3%; NPC1 prom act: inconclusive

How did COc1cccc(OCc2cc(C(=O)N3CCC(c4ccncc4)CC3)no2)c1 do in these assays?
Rab9 promoter act: -24.6%; uPA surface inh: -0.8%; FLuc modulator: -3.1%; ELG1 genotox: 2.8%; NPC1 prom act: -22.3%

What do the screens show for `C=CCC1(CC=C)CCCN1C(=O)c1cc(COc2cccc(OC)c2)on1`?
Rab9 promoter act: -0.9%; uPA surface inh: 1.1%; FLuc modulator: 1.6%; ELG1 genotox: -8.0%; NPC1 prom act: 2.7%

Results for COc1ccc(OCc2cc(C(=O)N(C)C(C)c3ccon3)no2)c(Cl)c1 (stereo not given) ?
Rab9 promoter act: 2.51µM*; uPA surface inh: 7.4%; FLuc modulator: 13.5µM*; ELG1 genotox: inconclusive; NPC1 prom act: inconclusive

Results for O=C(c1cc(COc2ccc(F)cc2Cl)on1)N1CCc2ccccc2C1 ?
Rab9 promoter act: -6.0%; uPA surface inh: 4.8%; FLuc modulator: inconclusive; ELG1 genotox: -1.3%; NPC1 prom act: -0.6%

What do the screens show for `Cc1ccc(Cl)c2sc(NC(=O)C3=COCCO3)nc12`?
Rab9 promoter act: 4.9%; uPA surface inh: -1.1%; FLuc modulator: 19µM*; ELG1 genotox: inconclusive; NPC1 prom act: -4.8%

How did COc1ccc(OCc2cc(C(=O)N(C)CC3CCCCO3)no2)c(Cl)c1 (stereo not given) do in these assays?
Rab9 promoter act: inconclusive; uPA surface inh: -0.5%; FLuc modulator: inconclusive; ELG1 genotox: inconclusive; NPC1 prom act: inconclusive

Results for COc1ccc(OCc2cc(C(=O)N3CCOCC3)no2)c(Cl)c1 ?
Rab9 promoter act: 1.41µM*; uPA surface inh: -5.4%; FLuc modulator: 6.75µM*; ELG1 genotox: 18.3µM*; NPC1 prom act: 1.58µM*

How did COc1ccc(OCc2cc(C(=O)N3CCSCC3)no2)c(Cl)c1 do in these assays?
Rab9 promoter act: 2.82µM*; uPA surface inh: 7.5%; FLuc modulator: 10.7µM*; ELG1 genotox: inconclusive; NPC1 prom act: 2.82µM*

How did CCOC(=O)N1CCN(C(=O)c2cc(COc3ccc(Cl)cc3OC)on2)CC1 do in these assays?
Rab9 promoter act: 1.2%; uPA surface inh: -1.2%; FLuc modulator: -6.0%; ELG1 genotox: -4.1%; NPC1 prom act: 11.6%

What do the screens show for `CCOc1ccc(N(CC(=O)Nc2ccc(OC)cc2)S(=O)(=O)c2ccc(Cl)cc2)cc1`?
FLuc modulator: -1.1%

Screens (PubChem BioAssay)
